Each structure is given as a SMILES string. Among all 310,000 compounds or so, about 3,400 (1.1%) were called active. The full list was thinned out, with actives kept by preference. Unmarked numbers belong to inactive results.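 The calls were made as follows: active = fluorescence ratio B-score at most minus 3 library SDs, with starting brightness B-score within 2 library SDs (cut at about -5.5 in these data); inactive = the rest, inconclusive results apart.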 Square brackets hold non-standard residues; d marks the D form. Peptide text beside a SMILES is read from it. * marks the point of attachment. ξ: configuration not given here. Cbz = O=C(OCc1ccccc1)*; ξL = CC(C)CC(N)C(=O)O; Bz = O=C(c1ccccc1)*; ξP = O=C(O)C1CCCN1

The target of the test is Potassium voltage-gated channel subfamily KQT member 2 (Rattus norvegicus) (UniProt O88943). The test is described as follows: KCNQ2 channel blockers in CHO-K1 cells – cell-based, FluxOR thallium flux, B-score, primary screen (AID 2156). Conditions: 20 min, at 10 µM; active compounds read low.
Sequence of Potassium voltage-gated channel subfamily KQT member 2 (Rattus norvegicus) (O88943 whole entry, looked up): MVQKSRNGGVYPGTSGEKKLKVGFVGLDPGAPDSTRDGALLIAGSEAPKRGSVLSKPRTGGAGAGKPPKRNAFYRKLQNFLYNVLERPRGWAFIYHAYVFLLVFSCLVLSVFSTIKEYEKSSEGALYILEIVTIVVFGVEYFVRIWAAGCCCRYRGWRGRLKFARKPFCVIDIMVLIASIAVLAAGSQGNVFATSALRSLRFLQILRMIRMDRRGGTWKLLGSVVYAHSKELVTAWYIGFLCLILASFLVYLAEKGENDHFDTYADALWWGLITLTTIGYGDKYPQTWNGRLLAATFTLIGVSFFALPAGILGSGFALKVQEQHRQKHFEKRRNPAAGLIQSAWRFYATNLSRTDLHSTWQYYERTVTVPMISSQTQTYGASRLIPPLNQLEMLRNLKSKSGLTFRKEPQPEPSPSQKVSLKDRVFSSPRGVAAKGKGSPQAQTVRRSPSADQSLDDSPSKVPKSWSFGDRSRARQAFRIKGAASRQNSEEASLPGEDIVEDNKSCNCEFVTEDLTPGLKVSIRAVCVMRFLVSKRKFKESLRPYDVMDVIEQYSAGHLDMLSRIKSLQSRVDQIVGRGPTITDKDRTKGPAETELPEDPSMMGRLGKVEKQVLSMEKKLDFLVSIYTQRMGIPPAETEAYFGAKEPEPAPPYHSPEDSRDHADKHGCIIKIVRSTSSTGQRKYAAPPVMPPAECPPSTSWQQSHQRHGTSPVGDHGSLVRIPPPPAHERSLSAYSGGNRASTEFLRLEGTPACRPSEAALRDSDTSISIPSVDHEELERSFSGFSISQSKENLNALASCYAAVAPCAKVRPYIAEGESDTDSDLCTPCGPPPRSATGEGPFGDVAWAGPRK
As for `O=C(N/N=C/c1cc(Cl)cc([N+](=O)[O-])c1O)C(O)(c1ccccc1)c1ccccc1`, the B-score is -0.18.

As for `O=C(COC(=O)Cc1c[nH]c2ccccc12)NCCc1ccccc1`, the B-score was -0.71.

Consider `CCOC(=O)N1CCC(N(CCOC)C(=O)Nc2ccc(C)c(C)c2)CC1`, for which the B-score was -7.75 (active).

On to `Clc1ccccc1CSc1nnc(-c2ccco2)c(-c2ccco2)n1`, for which the B-score is -9.12 (active).

With `CC(=O)CC[C@@H](C)O[C@@H]1OC(C)[C@H](O)CC1O` (stereo not given in full), the B-score is -0.8.

Take `O=C(c1ccccc1)c1cc(-c2ccccn2)c(N2CCOCC2)s1`: the B-score was -0.1.

For the compound `O=C(COc1ccccc1)Nc1ccc(F)cc1`, the B-score is -1.43.

In the case of `CCN(CC)CCOc1ccc2c(c1)C(=NNC(=O)c1ccccn1)c1cc(OCCN(CC)CC)ccc1-2`, the B-score was -7.1 (active).

Take `Cc1cc(C)c(S(=O)(=O)N2CCCC2CNC(=O)c2ccc3c(c2)OCO3)c(C)c1` (stereo not given): the B-score is -3.59.

For `Cc1ccc(-c2csc(NC(=O)C3=COCCO3)n2)cc1C`, the B-score was -0.1.

On to `CCc1ccc(-c2cc(C(=O)NCc3ccco3)c3ccccc3n2)s1`, for which the B-score is -7.07 (active).

`O=C(NC1CCCCC1)c1ccc(-c2ccc(Cl)cc2)o1`: the B-score was -3.97.

Consider `COc1cc(C(O)c2nc3ccccc3n2C)cc(OC)c1OC` (stereo not given), for which the B-score was -0.53.

With `COC(=O)[C@@]12CCCN1[C@H](c1ccc(-c3ccc(F)cc3)c(OC)c1)[C@H]1C(=O)N(C)C(=O)[C@H]12`, the B-score result is “inactive”.

With `COc1ccccc1-n1ccnc(SCC(=O)NC2CCCCC2)c1=O`, the B-score entry is “inactive”.

Turning to `CCS(=O)(=O)c1cc([N+](=O)[O-])c(Sc2ccccc2N)s1`, the B-score result is “inactive”.

As for `C=CCn1c(C2CC(=O)N(c3ccc(C)cc3)C2)nc2ccccc21` (stereo not given), the B-score entry is “inactive”.

In the case of `COCCNC(=O)COc1ccc(N(C)S(=O)(=O)c2ccc3ccccc3c2)cc1`, the B-score result is “inactive”.

Consider `O=C(Nc1ccccc1N1CCCC1)c1ccc(F)c(S(=O)(=O)N2CCOCC2)c1`, for which the B-score is -0.88.

`Brc1cnc2ccccc2c1N1CCCCC1`: the B-score result was “inactive”.

`COCCn1c(SC(C)C(=O)NC2CC2)nnc1-c1cccc(C)c1` (stereo not given): the B-score entry is “inactive”.

As to `O=C(NC(Cc1ccccc1)C(=O)N1CCCC1C(=O)O)c1ccccc1` (stereo not drawn) (Bz-Phe-Pro-OH; configuration not given here), the B-score is -0.06.

For the compound `O=C(COC(=O)Cc1ccccc1F)NNC(=O)c1ccc(Cl)cc1`, the B-score result was “inactive”.

Turning to `OC(COc1cccc2ccccc12)CN1CCN(c2ccccn2)CC1` (stereo not given), the B-score entry is “inactive”.

For `CCOC(=O)c1sc(=S)n2c1[nH]c(=O)c1ccc(C(=O)OC)cc12`, the B-score entry is “inactive”.

As to `C=CCn1c(SCC(=O)NCC2CCCO2)nc2sc(C)c(C)c2c1=O` (stereo not given), the B-score result was “inactive”.

With `Cc1cc(NC(=O)CSC2=NS(=O)(=O)c3cc(Cl)ccc3N2)no1`, the B-score is -0.31.

Regarding `Cc1ccc(S(=O)(=O)NNC(=S)NC(C)(C)C)cc1`, the B-score was -0.78.

In the case of `CCC(O)C1CCN(Cc2cn(-c3ccc(OC)cc3)nc2-c2cccc(F)c2)CC1` (stereo not given), the B-score result is “inactive”.

Turning to `Cc1ccc(NC(=O)CSc2nnc(COc3ccccc3C)o2)cc1`, the B-score entry is “inactive”.

For the compound `CCN1C(=O)/C(=c2\s/c(=C3\Sc4ccccc4N3C)c(=O)n2C)N(C)C1=S`, the B-score entry is “inactive”.

`c1ccc(-c2nnc(SCc3nc4ccccc4[nH]3)o2)cc1`: the B-score result was “inactive”.

As for `CC(=O)n1cc([C@H]2C=C(C(=O)N3CCOCC3)O[C@@H](OCc3ccc(CO)cc3)C2)c2ccccc21`, the B-score was -4.18.

Turning to `CCOc1ccc(C(C)=O)cc1COC(=O)CNC(=O)c1cccs1`, the B-score result was “inactive”.

As to `CCCN(CC(=O)Nc1ccccc1OC)C(=O)CCC(=O)c1ccc(F)cc1`, the B-score is -1.98.

As for `CCOc1ccc(S(=O)(=O)Nc2cccc(C(=O)NCC3(N4CCCCC4)CCCCC3)c2)cc1`, the B-score is -0.94.

Take `CC(C)(C)n1nnnc1C(c1cccs1)N(Cc1cccnc1)CC1CCCO1` (stereo not given): the B-score is -0.68.

In the case of `CC(C)CC(NC(=O)C1CCCN1C(=O)[C@@H](C)NC(=O)OCc1ccccc1)C(=O)NCC(N)=O` (stereo not given in full) (Cbz-[dA][ξP][ξL]G-NH2), the B-score result was “inactive”.

As for `Cc1ccccc1NC(=O)NCC1CCN(Cc2cccc(Cl)c2)CC1`, the B-score entry is “inactive”.

Turning to `COc1cccc(-c2cnc(OC(C)(C)C)nc2OC(C)(C)C)c1`, the B-score was -7.02 (active).

`O=C(Nc1ccon1)c1sc2ccccc2c1Cl`: the B-score was -0.39.

For the compound `CCc1ccc2c(c1)C(c1ccc([N+](=O)[O-])cc1)=NNC(c1ccccc1)=N2`, the B-score is -0.01.

Consider `CCCCn1c(N)c(N(CC(C)C)C(=O)C2CSC3(C)CCC(=O)N23)c(=O)[nH]c1=O` (stereo not given), for which the B-score was -1.75.

On to `O=C(NCC1CCCO1)c1cc(-c2ccccc2)nc2ccccc12` (stereo not given), for which the B-score result is “inactive”.

Consider `COc1ccc(CN(C)C(C)C(=O)NC2CCCc3ccccc32)cc1` (stereo not given), for which the B-score is -6.8 (active).

`CC1C(=O)N2CCCc3cc(S(=O)(=O)NCc4ccc(F)cc4)cc1c32` (stereo not given): the B-score result was “inactive”.

As for `CCC(C)n1c(-c2cc(OC)c(OC)c(OC)c2)nc2nc3ccccc3nc21` (stereo not given), the B-score is -6.81 (active).

Take `CCc1ccc2ncc(C(=O)c3ccccc3)c(N3CCOCC3)c2c1`: the B-score is -9.81 (active).

For `Cc1ccc(C(=O)c2c(NC(=O)c3ccncc3)sc3c2CCCC3)cc1`, the B-score is -3.32.

With `CCC/C=C(\CCC)C(NC(=O)Cc1ccccc1)c1ccc(C(=O)OC)cc1` (stereo not given), the B-score is -7.39 (active).

For the compound `COc1ccc(NC(=O)CN(C)C(=O)CC2CCCCC2)cc1`, the B-score was -0.05.

Consider `Cc1ccc(-c2nn(-c3ccc(F)cc3)cc2C(=O)NCC(c2cccs2)N2CCOCC2)cc1` (stereo not given), for which the B-score is -1.75.

`CCOC(=O)c1c(NC(=S)NC)sc2c1CCCC2`: the B-score result was “inactive”.

`Cc1cc(Cl)c2oc(C(=O)NC(C)c3ccncn3)c(C)c2c1` (stereo not given): the B-score result was “inactive”.

With `O=C1c2cccc(OCC(=O)N3N=C(c4cccs4)CC3c3ccc(F)cc3)c2CCN1Cc1ccccc1` (stereo not given), the B-score is -5.75 (active).

For `CCc1ccccc1NC(=S)Nc1cc(OC)c(NC(=O)C(C)C)cc1OC`, the B-score was -0.92.

As for `Cc1ccc(C(C)C)cc1OCCN1CCCC1`, the B-score result was “inactive”.

For the compound `CCOc1cc(N2CCOCC2)c(OCC)cc1NC(=O)c1ccc(C)s1`, the B-score was -6.48 (active).

Regarding `O=C1c2oc3ccc(Br)cc3c(=O)c2C(c2cccc(F)c2)N1CCO` (stereo not given), the B-score was -4.46.

In the case of `COc1ccccc1NC(=O)C(C)OC(=O)c1ccc(-n2cnnn2)cc1` (stereo not given), the B-score entry is “inactive”.

Take `O=C(OCC1OC(Oc2ccc(O)cc2)C(O)C(O)C1O)c1ccccc1` (stereo not given): the B-score is -0.52.

For `CC[C@@]12C(=O)N(c3ccccc3)C(=O)N1[C@H](c1ccc(Br)cc1)[C@@H]1C(=O)N(C(C)(C)C)C(=O)[C@@H]12`, the B-score entry was “inactive”.

In the case of `CCCOc1ccc(C2c3c(oc4cc(C)c(C)cc4c3=O)C(=O)N2CCCN2CCOCC2)cc1` (stereo not given), the B-score was -0.39.

Turning to `Cc1ccc(NC(=O)CN(C)C(=O)Cn2nnc(-c3ccccc3)n2)cc1`, the B-score result was “inactive”.

Take `c1cnc(N2CCN(c3ccc4ccccc4n3)CC2)nc1`: the B-score is -0.22.

On to `O=C(Nc1cccc(F)c1)NC1CCCCCCC1`, for which the B-score was -1.17.

Take `Cc1ccc(Cl)c(OCC(=O)N2CCc3ccccc3C2)c1`: the B-score is -3.66.

As for `O=C(N/N=C/c1cc(Br)c(O)c([N+](=O)[O-])c1)C(O)(c1ccccc1)c1ccccc1`, the B-score entry was “inactive”.

In the case of `COc1cccc(COc2ccc(N(C)S(=O)(=O)c3ccccc3)cc2)c1`, the B-score was -8.25 (active).

On to `COc1ccc(S(=O)(=O)N2CCCCC2)cc1NC(=O)C1CC(=O)N(c2ccc3c(c2)OCCO3)C1` (stereo not given), for which the B-score was -0.27.

Regarding `O=C(CN1CCN(c2ccc(O)cc2)CC1)NC1CCCc2ccccc21` (stereo not given), the B-score is -0.25.

For `Cc1ccc(CSCC(=O)N(C)CC(=O)Nc2ccc(C)cc2)cc1`, the B-score result is “inactive”.

As for `Cc1ccccc1N1CCN(CC(=O)NCc2ccc(Cl)cc2)CC1`, the B-score is -8.15 (active).

As to `O=C(CCC1CCCCC1)Nc1cc(C(F)(F)F)ccc1N1CCOCC1`, the B-score was -0.87.

Turning to `CCn1c(SC(C)C(=O)Nc2ccc(N3CCOCC3)cc2)nnc1-c1ccco1` (stereo not given), the B-score result was “inactive”.

In the case of `CC(OC(=O)C1CC(=O)N(Cc2ccccc2)C1)C(=O)Nc1ccccc1[N+](=O)[O-]` (stereo not given), the B-score result was “inactive”.

Regarding `CC(NC(=S)NNS(=O)(=O)c1ccc(C(C)(C)C)cc1)c1ccccc1` (stereo not given), the B-score was -10.4 (active).

On to `O=C(Cc1ccc(S(=O)(=O)N2CCOCC2)s1)N1CCN(c2ccc(C(F)(F)F)cc2[N+](=O)[O-])CC1`, for which the B-score entry was “inactive”.

For the compound `O=C(c1cccc([N+](=O)[O-])c1)N1CCN(Cc2ccccc2)CC1`, the B-score result is “inactive”.

In the case of `CCN(CC)c1ccc(NC(=O)c2ccc(=O)[nH]c2)cc1S(=O)(=O)Nc1ccc(OC)cc1`, the B-score is -0.01.

Regarding `O=C1CC2(CCN(C(=O)COc3ccc(F)cc3)CC2)Oc2ccccc21`, the B-score result is “inactive”.

As for `CCOC(=O)N1CCN(C(=O)c2ccccc2SCC(=O)NCC2CCCCC2)CC1`, the B-score result was “inactive”.

On to `O=C(NCc1ccccc1)C(c1ccco1)N(C(=O)c1csnn1)c1ccccc1F` (stereo not given), for which the B-score was -6.27 (active).

Regarding `O=C1[C@H]2[C@@H](c3ccc(Cl)cc3)N3C(=O)N(c4cccc(F)c4)C(=O)[C@@]3(Cc3ccccc3)[C@H]2C(=O)N1C1CCCCC1`, the B-score result was “inactive”.

Regarding `COc1ccc(CNS(=O)(=O)c2cc3c4c(c2)CCN4C(=O)CC3)cc1`, the B-score is -1.56.

On to `CC(C)C(NC(=O)OCc1ccccc1)C(=O)OCC(=O)N1C(C)CCCC1C` (stereo not given), for which the B-score is -8.16 (active).

On to `CCOc1ccc(NC(=O)N(CCC(C)C)C(C)c2ccco2)cc1` (stereo not given), for which the B-score was -2.46.

On to `CC(=O)n1cc([C@@H]2C=C(C(=O)N3CCN(Cc4ccc5c(c4)OCO5)CC3)O[C@H](OCc3ccc(CO)cc3)C2)c2ccccc21`, for which the B-score is -6.49 (active).

Take `O=C(COC(=O)Cn1[nH]c(=O)c2ccccc2c1=O)Nc1c(Cl)cccc1C(F)(F)F`: the B-score entry was “inactive”.

On to `COCCN(C(=O)COC(=O)Cc1cccc(OC)c1)c1c(N)n(Cc2ccccc2)c(=O)[nH]c1=O`, for which the B-score result was “inactive”.

On to `CC(=O)Nc1cccc(OCC(=O)/C=C2\N(C)c3ccccc3C2(C)C)c1`, for which the B-score was -6.18 (active).

Take `Cc1ccc(-c2nnc(C)c(N3CC(C)OC(C)C3)n2)cc1` (stereo not given): the B-score is -0.19.

Turning to `CCOC(=O)C1CCN(C(=O)Nc2ccc(C)c(Cl)c2)CC1`, the B-score entry is “inactive”.

Consider `Cc1ccc(C(C)C)cc1OCC(=O)Nc1ccccc1N1CCCC1`, for which the B-score is -8.31 (active).

For the compound `Cc1ccc(S(=O)(=O)N2CCC(C(=O)NCCC3=CCCCC3)CC2)cc1C`, the B-score result is “inactive”.

These data come from PubChem BioAssay AID2156 (Johns Hopkins Ion Channel Center, 2009).
